Source: PubChem BioAssay (NCATS)
Inconclusive results are not listed. Where a call stands in place of a potency, no number is given. Calls of active or inactive are those of the source. Calls follow the shape of the dose curve; as a rule, active = well fitted curve in the direction sought with a large enough effect in the signal ratio, with a control signal flat (not every such curve was filed as active); inconclusive = small, poorly fitted or top-dose-only effect, or a change in a side signal; inactive = no such curve, though single readings can be large or run the other way; the % refers to the signal ratio.

Test: qHTS Assay for Identification of Small Molecule Inducers of Hypoxia Response (AID 2120)
Conditions: hypoxia response reporter cells, beta-lactamase ratio readout; series mostly up to 104 µM
Excerpt: NIH Chemical Genomics Center [NCGC]
NIH Molecular Libraries Screening Centers Network [MLSCN]
National Institutes of Environmental Health Sciences [NIEHS]
National Toxicology Program [NTP]
Hypoxia-inducible factor-1 (HIF-1) is the major hypoxia-regulated transcription factor that controls cellular responses to low oxygen concentration. HIF-1 is composed of two subunits: hypoxia responsive HIF-1a and constitutively expressed HIF-1b, which is also known as aryl hydrocarbon receptor nuclear translocator. During hypoxic conditions, HIF-1a heterodimerizes with HIF-1b and translocates into the nucleus where the HIF-1 complex binds to the hypoxia-response element (HRE) and activates expression of target genes such as VEGF (vascular endothelial growth factor). The HIF-1 pathway is essential to normal growth and development, and is involved in the pathophysiology of cancer, inflammation, and ischemia.
Using a beta-lactamase reporter-gene under control of the hypoxia response element, a cell-based assay [CellSensor(TM) HRE-bla ME-180 developed by Invitrogen Corp.] was used to measure hypoxia-induced signaling. Library compounds were measured for their ability to induce the reporter gene activity. Compounds were screened in a titration series in 1536-well format. The inducers were identified based on the AC50 values derived from the screening data.
NCGC Assay Protocol Summary
2500 cells/5uL in Opti-MEM medium containing 0.5% dialyzed FBS, 0.1 mM NEAA, 1 mM sodium pyruvate and 10 mM HEPES was dispensed into 1536-well plates and cells were cultured at 37 degrees Celsius for 4-5 hours and then 23 nL of compounds or DMSO were delivered to each well using a pin tool. The plates were incubated at 37 degrees Celsius for 17 hours. 1 uL of CCF4-dye mixture was added to each well. After incubated at room temperature for 2.5 hours the plates were measured on an EnVision plate reader at Excitation 405nm, Emission1=460nm and Emission 2=530nm. The %Activity was determined from the ratio of 460nm/530nm.
In the case of `Cc1ccc(N)cc1Cl`, the Potency is reported as “inactive”.
For `CCCCCc1cc(O)cc(O)c1`, the Potency was “inactive”.
For `N#C/C=C/C#N`, the Potency was “inactive”.
With `Oc1c(Cl)cccc1Cl` the Potency was “inactive”.
In the case of `c1ccc2c(c1)CCNC2`, the Potency is reported as “inactive”.
For `CNC(=O)O/N=C/C(C)(C)S(C)=O` (stereo not given), the Potency was “inactive”.
With `Cc1cc(-c2cc(C)c(N)c(C)c2)cc(C)c1N` the Potency was “inactive”.
With `NC1CCC(CC2CCC(N)CC2)CC1` (stereo not given) the Potency was “inactive”.
With `O=C(O)C(Cl)(Cl)Br` the Potency was “inactive”.
For `Oc1cc(Cl)c(Cl)c(Cl)c1Cl`, the Potency was “inactive”.
With `Brc1cccc(-c2ccccc2)c1` the Potency was “inactive”.
For `C/C=C/C=O`, the Potency was “inactive”.
With `C=CCBr` the Potency was “inactive”.
For `O=C(O)c1cc(Cl)ccc1Cl`, the Potency was “inactive”.
For `CN(C)c1ccccc1`, the Potency was “inactive”.
In the case of `c1ccoc1`, the Potency is reported as “inactive”.
With `Nc1ncc([N+](=O)[O-])s1` the Potency was “inactive”.
With `Cl/C=C/Cl` the Potency was “inactive”.
With `N#CCc1ccccc1` the Potency was “inactive”.
With `ClC(Cl)(Cl)C(Cl)(Cl)Cl` the Potency was “inactive”.
For `C(CCOCC1CO1)COCC1CO1` (stereo not given), the Potency was “inactive”.
For `CCOC(=O)C1OC1(C)c1ccccc1` (stereo not given), the Potency was “inactive”.
In the case of `Cc1cccc(N)c1C`, the Potency is reported as “inactive”.
For `O=[N+]([O-])c1ccccc1CCl`, the Potency was “inactive”.
With `Cc1ccc([N+](=O)[O-])cc1` the Potency was “inactive”.
For `N#CC(Br)Br`, the Potency was “inactive”.
In the case of `CCCCNC(=O)n1c(NC(=O)OC)nc2ccccc21`, the Potency is reported as “inactive”.
In the case of `Cl/C=C/CCl`, the Potency is reported as “inactive”.
For `CCCCOC(=O)c1ccccc1N`, the Potency was “inactive”.
In the case of `Cl/C=C\Cl`, the Potency is reported as “inactive”.
With `Nc1c(Cl)cc([N+](=O)[O-])cc1Cl` the Potency was “inactive”.
With `CC(C)(C)OOC(=O)c1ccccc1` the Potency was “inactive”.
In the case of `BrCCc1ccccc1`, the Potency is reported as “inactive”.
In the case of `Cc1ccc(OP(=O)(Oc2ccc(C)cc2)Oc2ccc(C)cc2)cc1`, the Potency is reported as “inactive”.
For `CCCCCCCCCCCOC(=O)c1ccccc1C(=O)OCCCCCCCCCCC`, the Potency was “inactive”.
In the case of `O=C(O)CBr`, the Potency is reported as “inactive”.
For `Clc1cccc(Cl)c1Cl`, the Potency was “inactive”.
With `CC(C)(Cl)Cl` the Potency was “inactive”.
In the case of `CCOC(=O)CBr`, the Potency is reported as “inactive”.
With `CN=C=O` the Potency was “inactive”.
